# Experimental data: PubChem BioAssay
# Activity calls are given as the source filed them. Unless noted, how the calls were made is not given here.
# What was measured:
# [1] = tested on: Wnt5a (protein binding on small-molecule microarray); test: small molecules binding Wnt5a protein – biophysical, small-molecule microarray, 635/667 nm fluorescence, primary screen (AID 1142); details: 635 nm fluorescence, higher = more signal;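 further: fluorescence read at 667 nm with signal to noise per printed feature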
# [2] = ATP-based viability of Huh7 replicon cells – cell-based, CellTiter-Glo luminescence, basal, 48 h, cytotoxicity control for HCV replication inhibitor project, primary screen (AID 1143); details: higher = more signal, called active from +8 up or from −8 down;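 further: Huh7 hepatoma cells carrying a hepatitis C replication reporter with no stimulus; test concentration not given here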
# [3] = Pseudomonas biofilm growth suppression – PAO1 strain, BacTiter-Glo luminescence, LB-PBS, primary screen (AID 1144); details: P. aeruginosa PAO1 biofilm, 12 h, higher = more signal
# [4] = basal CRE-LacZ reporter activity in PC12 – cell-based, unstimulated, primary screen (AID 1145); details: no forskolin, luminescence, 4.5 h, higher = more signal, called active from +8 up or from −8 down
# [5] = forskolin-driven CRE-LacZ activity in PC12 – cell-based, CRE-LacZ reporter, forskolin-stimulated, primary screen (AID 1146); details: luminescence, 4.5 h, higher = more signal, called active from +8 up or from −8 down;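 further: PC12 cells with 6xCRE LacZ reporter stimulated by forskolin 10 µM; beta-galactosidase reporter signal reflecting CREB driven transcription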
# [6] = target: Streptavidin (Streptomyces avidinii) (UniProt P22629); test: compounds binding control protein streptavidin – biophysical, small-molecule microarray, 635/667 nm fluorescence, artefact control for SMM compound annotation, primary screen (AID 1147); details: higher = more signal;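 further: signal reflects streptavidin binding to arrayed compounds as a control protein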
# [7] = probe aInhba binding on compound microarray – biochemical, small-molecule microarray, 635/667 nm fluorescence, primary screen (AID 1148); details: higher = more signal;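 further: score merges 667nm spot fluorescence with signal-to-noise for antibody binding to printed compounds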
# Torsin-1A (Homo sapiens) [8] = target: Torsin-1A (Homo sapiens) (UniProt O14656); test: TOR1A wild-type binding on microarray – cell lysate, small-molecule microarray, lysate, 635/667 nm, primary screen (AID 1149); details: COS7 hTOR1A-WT lysate, 635 nm fluorescence, higher = more signal
# Torsin-1A (Homo sapiens) [9] = target: Torsin-1A (Homo sapiens) (UniProt O14656); test: torsin A mutant lysate binding on microarrays – cell lysate, small-molecule microarray, COS7 lysate, 635/667 nm fluorescence, primary screen (AID 1150); details: COS7 hTOR1A mutant lysate, 635 nm fluorescence, higher = more signal;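 further: score pools 667 nm emission and signal to noise measuring lysate protein binding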
# [10] = tested on: Sonic hedgehog protein (Shh); test: Sonic hedgehog microarray binding compounds – biochemical, small-molecule microarray, 635/667 nm fluorescence, primary screen (AID 1151); details: 635 nm fluorescence, higher = more signal;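 further: Shh protein binding to compounds spotted on small-molecule microarray slides; score combines spot fluorescence intensity with signal-to-noise across triplicate slides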
# [11] = optical density shifts of acrAB sulA E. coli – strain DRC41, OD650, 48 h, E. coli filamentation inducer project, primary screen (AID 1152); details: higher = more signal, called active from +8 up or from −8 down;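 further: E. coli MC1000 strain DRC41 lacking acrAB efflux pump and sulA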
# [12] = probe aLefty1 binding on compound microarray – biochemical, small-molecule microarray, 635/667 nm fluorescence, primary screen (AID 1153); details: higher = more signal;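 further: score merges spot fluorescence with signal-to-noise ratio from the scanned slide images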
# [13] = plasmodial surface anion channel blockers, osmotic lysis – cell-based, P. falciparum Indochina, OD700, 1 h, primary screen (AID 1154); details: P. falciparum Indochina infected RBC osmotic lysis, higher = more signal, called active from +8 up or from −8 down
# [14] = plasmodial surface anion channel blockers, osmotic lysis – cell-based, P. falciparum Indochina, OD700, 2 h, primary screen (AID 1155);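 further: lysis reports solute entry through the parasite surface anion channel PSAC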; details: P. falciparum Indochina infected erythrocytes, higher = more signal, called active from +8 up or from −8 down
# [15] = changes in parasitized red cell lysis, either direction – P. falciparum Indochina, OD700, 3 h, PSAC antagonist project, primary screen (AID 1156); details: P. falciparum-infected erythrocytes, osmotic lysis, higher = more signal, called active from +8 up or from −8 down
# [16] = plasmodial surface anion channel blockers, osmotic lysis – cell-based, P. falciparum Indochina, OD700, 18 h, primary screen (AID 1157); details: P. falciparum Indochina infected erythrocytes, osmotic lysis OD700, 18 h; higher = more signal, called active from +8 up or from −8 down
# [17] = S6 kinase pathway phospho-S6 level changes – cell-based, A549, cytoblot, luminescence, serum-stimulated, primary screen (AID 1158); details: 5 h, higher = more signal;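 further: serum-stimulated A549 lung adenocarcinoma cells; signal is phosphorylated S6 detected by cytoblot immunostaining with HRP secondary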
# [18] = target: NADPH oxidase 2 (Homo sapiens) (UniProt P04839); test: compounds shifting NOX2 Amplex Red fluorescence – cell-based, HEK293-NOX2, PMA-stimulated, NOX inhibitor project, primary screen (AID 1159); details: 45 min, higher = more signal, called active from +8 up or from −8 down; further: test concentration not given here
# [19] = target: NADPH oxidase 4 (Homo sapiens) (UniProt Q9NPH5); test: compounds shifting NOX4 Amplex Red fluorescence – cell-based, HEK293-NOX4, tetracycline-induced, NOX inhibitor project, primary screen (AID 1160); details: HEK293-NOX4, Amplex Red H2O2 fluorescence, 45 min; higher = more signal, called active from +8 up or from −8 down
# [20] = target: NADPH oxidase 5 (Homo sapiens) (UniProt Q96PH1); test: compounds shifting NOX5 Amplex Red fluorescence – cell-based, HEK293-NOX5, NOX inhibitor project, primary screen (AID 1161); details: HEK293-NOX5, ionomycin, 45 min, higher = more signal
# Chain of NADPH oxidase 5 (Homo sapiens) (Q96PH1 whole entry, looked up): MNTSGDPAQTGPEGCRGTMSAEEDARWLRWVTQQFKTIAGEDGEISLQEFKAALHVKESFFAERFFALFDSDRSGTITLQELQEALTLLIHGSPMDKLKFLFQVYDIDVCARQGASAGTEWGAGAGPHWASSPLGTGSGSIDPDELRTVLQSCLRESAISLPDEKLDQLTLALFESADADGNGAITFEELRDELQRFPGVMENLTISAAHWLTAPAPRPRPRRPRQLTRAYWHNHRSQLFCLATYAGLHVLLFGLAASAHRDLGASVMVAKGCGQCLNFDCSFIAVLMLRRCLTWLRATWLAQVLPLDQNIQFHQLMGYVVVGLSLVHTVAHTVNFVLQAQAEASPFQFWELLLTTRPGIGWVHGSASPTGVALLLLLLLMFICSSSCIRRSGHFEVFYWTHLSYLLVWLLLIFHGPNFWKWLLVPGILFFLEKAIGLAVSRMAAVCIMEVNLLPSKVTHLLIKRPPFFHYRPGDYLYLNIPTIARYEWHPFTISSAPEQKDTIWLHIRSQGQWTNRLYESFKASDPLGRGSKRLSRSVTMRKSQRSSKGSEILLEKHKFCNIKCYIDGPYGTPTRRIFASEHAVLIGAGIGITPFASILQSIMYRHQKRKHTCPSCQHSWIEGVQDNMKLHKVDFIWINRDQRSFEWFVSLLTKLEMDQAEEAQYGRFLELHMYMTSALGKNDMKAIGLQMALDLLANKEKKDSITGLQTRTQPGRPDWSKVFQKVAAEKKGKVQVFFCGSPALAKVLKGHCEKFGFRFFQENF
# Chain of Torsin-1A (Homo sapiens) (O14656 whole entry, looked up): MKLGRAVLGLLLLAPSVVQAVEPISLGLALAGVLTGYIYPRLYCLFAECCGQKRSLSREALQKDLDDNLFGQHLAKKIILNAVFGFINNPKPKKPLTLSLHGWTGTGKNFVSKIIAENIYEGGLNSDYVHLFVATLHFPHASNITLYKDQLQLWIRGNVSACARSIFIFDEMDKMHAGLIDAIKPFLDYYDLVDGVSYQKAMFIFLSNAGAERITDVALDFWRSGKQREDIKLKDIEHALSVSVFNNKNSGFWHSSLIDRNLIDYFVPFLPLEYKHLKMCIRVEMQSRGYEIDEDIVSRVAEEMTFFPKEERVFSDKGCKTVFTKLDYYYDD
# Chain of NADPH oxidase 4 (Homo sapiens) (Q9NPH5 whole entry, looked up): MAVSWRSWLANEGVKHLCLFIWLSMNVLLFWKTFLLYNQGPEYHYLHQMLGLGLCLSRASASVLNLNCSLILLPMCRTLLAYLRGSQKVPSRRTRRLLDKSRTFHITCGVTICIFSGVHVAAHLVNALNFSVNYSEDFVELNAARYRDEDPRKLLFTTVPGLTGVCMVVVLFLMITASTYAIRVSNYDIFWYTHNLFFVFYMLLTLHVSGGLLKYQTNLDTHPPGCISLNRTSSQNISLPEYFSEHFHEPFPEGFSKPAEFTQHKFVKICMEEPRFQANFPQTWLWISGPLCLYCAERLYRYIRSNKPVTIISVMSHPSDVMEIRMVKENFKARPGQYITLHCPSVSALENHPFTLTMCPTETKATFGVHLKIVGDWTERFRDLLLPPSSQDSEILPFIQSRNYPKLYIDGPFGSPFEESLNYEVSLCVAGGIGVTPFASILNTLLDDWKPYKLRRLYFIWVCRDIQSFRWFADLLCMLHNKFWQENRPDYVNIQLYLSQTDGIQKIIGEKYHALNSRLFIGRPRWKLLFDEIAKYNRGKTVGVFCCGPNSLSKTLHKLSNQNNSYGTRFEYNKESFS
# Chain of Streptavidin (Streptomyces avidinii) (P22629 whole entry, looked up): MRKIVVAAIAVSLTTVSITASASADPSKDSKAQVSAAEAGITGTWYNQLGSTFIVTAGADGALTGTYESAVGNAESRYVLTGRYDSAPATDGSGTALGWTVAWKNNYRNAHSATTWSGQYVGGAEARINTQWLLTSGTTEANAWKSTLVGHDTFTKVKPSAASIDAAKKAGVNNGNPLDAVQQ
# Chain of NADPH oxidase 2 (Homo sapiens) (P04839 whole entry, looked up): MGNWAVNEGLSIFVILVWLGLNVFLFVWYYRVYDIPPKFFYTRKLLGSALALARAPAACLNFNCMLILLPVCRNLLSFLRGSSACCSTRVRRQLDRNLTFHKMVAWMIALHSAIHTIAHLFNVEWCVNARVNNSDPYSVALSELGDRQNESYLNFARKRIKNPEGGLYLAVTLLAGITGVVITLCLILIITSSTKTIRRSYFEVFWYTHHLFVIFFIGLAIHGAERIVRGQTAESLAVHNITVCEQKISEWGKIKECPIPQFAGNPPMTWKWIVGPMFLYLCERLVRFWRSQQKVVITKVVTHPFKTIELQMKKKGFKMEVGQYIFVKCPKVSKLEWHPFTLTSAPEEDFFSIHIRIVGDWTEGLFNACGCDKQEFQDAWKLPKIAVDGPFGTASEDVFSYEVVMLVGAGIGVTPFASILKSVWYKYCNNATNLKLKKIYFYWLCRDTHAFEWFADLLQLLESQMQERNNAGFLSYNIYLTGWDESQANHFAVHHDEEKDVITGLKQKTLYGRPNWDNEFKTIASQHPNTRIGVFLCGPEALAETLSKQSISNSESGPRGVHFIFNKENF
Compound,composite z-score [1],z-score [2],z-score [3],z-score [4],z-score [5],composite z-score [6],composite z-score [7],composite z-score (Torsin-1A (Homo sapiens) [8]),composite z-score (Torsin-1A (Homo sapiens) [9]),composite z-score [10],z-score [11],composite z-score [12],z-score [13],z-score [14],z-score [15],z-score [16],z-score [17],z-score [18],z-score [19],z-score [20]
C=CC[C@@]1(C(=O)N(C)C)N=C(c2ccc(OCCCO)cc2)O[C@@H]1c1ccccc1,0.919,-1.45 (inactive),0.442 (inactive),0.652 (inactive),0.535 (inactive),-0.232,0.496,0.986,0.571,-0.0763,-0.463 (inactive),0.123,24 (active),5.44 (inactive),0.549 (inactive),1.13 (inactive),-0.342,-0.315 (inactive),0.723 (inactive),-0.651
C=C(COC)C(=O)CC[C@@H](OC(C)=O)c1ccc(OCCO)cc1,0.284,-0.354 (inactive),-0.176 (inactive),0.625 (inactive),8.41 (active),-0.0368,-0.0523,1.82,-0.241,1.64,-0.297 (inactive),-0.007,2.52 (inactive),0.27 (inactive),0.133 (inactive),0.0871 (inactive),0.239,-0.352 (inactive),-0.885 (inactive),-0.112
COC(=O)[C@@]1(CCS(=O)(=O)c2ccccc2)N=C(c2ccc(OCCCO)cc2)O[C@H]1c1ccccc1N=[N+]=[N-],0.0174,-3.08 (inactive),-0.16 (inactive),0.377 (inactive),-0.112 (inactive),0.586,0.0519,1.83,1.04,1.2,-0.527 (inactive),-0.0559,26.9 (active),22.3 (active),1.09 (inactive),3.42 (inactive),0.819,-1.31 (inactive),1.02 (inactive),-1.59
O=C1NC(=O)C2C1C=CC(C(O)c1cccc(O)c1)N2Nc1ccc(Cl)cc1Cl (stereo not given),-0.125,-1.08 (inactive),-0.355 (inactive),0.629 (inactive),-0.45 (inactive),0.423,-0.13,-0.309,0.25,-1.14,-4.5 (inactive),0.139,4.82 (inactive),1.36 (inactive),-0.608 (inactive),0.901 (inactive),-1.22,-0.897 (inactive),-5.3 (inactive),-3.11
C=CCC(OC(C)=O)[C@@H]1[C@@H](N(Cc2ccc(-c3ccccc3)cc2)C(=O)c2cccc3ccccc23)c2cc(OCCCO)ccc2N1C(=O)c1ccc2ccccc2c1 (stereo not given in full),0.0959,-1.61 (inactive),0.41 (inactive),-0.155 (inactive),0.108 (inactive),0.144,0.0219,-0.0928,0.0249,0.156,-0.887 (inactive),-0.0447,0.441 (inactive),-0.35 (inactive),-0.0836 (inactive),-0.0577 (inactive),-0.146,-0.634 (inactive),-0.572 (inactive),-4.29
CCCCCCCCCCC(O)C1C=CC2C(=O)N(C)C(=O)C2N1N1CCCCC1 (stereo not given),-0.542,-0.6 (inactive),0.816 (inactive),0.0569 (inactive),1.39 (inactive),-0.862,-0.0762,-0.0728,0.522,-1.89,-1.83 (inactive),0.532,9.71 (active),2.41 (inactive),2.12 (inactive),2.2 (inactive),-1.58,1.18 (inactive),-1.94 (inactive),2.16
CCCC[C@@H]1C[C@H]1[C@@H](NC(=O)Cc1ccccc1)c1ccc(Cl)cc1,0.545,-3.44 (inactive),1.19 (inactive),0.962 (inactive),0.56 (inactive),2.32,-0.0002,0.578,0.311,-0.22,-1.71 (inactive),0.509,1.15 (inactive),1.03 (inactive),2.18 (inactive),1.53 (inactive),-1.06,-0.795 (inactive),-0.195 (inactive),1.88
CN1C(=O)C2C=CC(C(O)c3ccc(-c4ccccc4)s3)N(Nc3ccccc3)C2C1=O (stereo not given),-0.24,0.809 (inactive),-0.46 (inactive),0.429 (inactive),-0.666 (inactive),2.23,0.395,0.0922,0.271,-0.212,-1.06 (inactive),0.612,2.55 (inactive),1.05 (inactive),0.156 (inactive),1.29 (inactive),-0.857,-1.21 (inactive),-4.15 (inactive),-1.81
C#CCN(C/C=C/c1ccccc1)[C@H](CO[Si](C)(C)C(C)(C)C)c1ccccc1,-0.276,-0.832 (inactive),0.221 (inactive),-0.0487 (inactive),-0.626 (inactive),-0.531,-0.0719,-0.805,-0.239,0.0896,-0.78 (inactive),-0.346,0.829 (inactive),0.984 (inactive),1.05 (inactive),-0.161 (inactive),-0.0623,1.64 (inactive),0.447 (inactive),-0.419
